# Data as given in the supplement of paper PMC6555819.
# What was measured:
# Assay in all cases: PBM binding z-score (relative to random genomic background probes); higher = stronger binding; sequences stand for … in GC…GCGATTGACAGCGTAGAATGAAGG
# [1] = tested on: PPARg:RXRa DBDmut IVT, anti-RXR (DBD mutation: RXRa K156A/R161A, NR concentration 270 nM, RXRa partner concentration 90 nM)
# Procedure, shortened: (§1)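 Binding buffer was PBS pH 7.4 with 2% milk, 0.02% Triton X-100, 1 mM DTT, 0.2 mg/mL BSA and 0.4 mg/ml salmon testes DNA. In it, ligand-free nuclear receptor dimers were incubated 1 h on custom Agilent 4×180K protein-binding microarrays carrying double-stranded probes. Antibodies against each partner (one per run) detected binding, and z-scores were calculated against random background probes after regression normalization of scanned fluorescence.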
# [2] = tested on: PPARg:RXRa IVT, anti-PPARg (NR concentration 270 nM, RXRa partner concentration 90 nM)
# Procedure, shortened: as §1
# [3] = tested on: PPARg DBDmut:RXRa IVT, anti-PPARg (DBD mutation: PPARg1 K132A/R137A, NR concentration 270 nM, RXRa partner concentration 90 nM)
# Procedure, shortened: as §1
# [4] = tested on: PPARg DBDmut IVT, anti-PPARg (DBD mutation: PPARg1 K132A/R137A, NR concentration 270 nM)
# Procedure, shortened: as §1
# [5] = tested on: PPARg homodimer (NR concentration 180 nM)
# Procedure, shortened: as §1
# [6] = tested on: PXR:RXRa (NR concentration 270 nM, RXRa partner concentration 90 nM)
# Procedure, shortened: as §1
# [7] = tested on: PXR homodimer (NR concentration 270 nM)
# Procedure, shortened: as §1
# [8] = tested on: RARa:RXR (NR concentration 270 nM, RXRa partner concentration 90 nM)
# Procedure, shortened: as §1
# [9] = tested on: RARa homodimer (NR concentration 270 nM)
# Procedure, shortened: as §1
# [10] = tested on: RARb:RXRa (NR concentration 270 nM, RXRa partner concentration 90 nM)
# Procedure, shortened: as §1
# [11] = tested on: RARb homodimer (NR concentration 270 nM)
# Procedure, shortened: as §1
# [12] = tested on: RARg:RXRa (NR concentration 270 nM, RXRa partner concentration 90 nM)
# Procedure, shortened: as §1
# [13] = tested on: RARg homodimer (NR concentration 270 nM)
# Procedure, shortened: as §1
# [14] = tested on: RXRa DBDmut IVT, anti-RXR (DBD mutation: RXRa K156A/R161A, NR concentration 90 nM)
# Procedure, shortened: as §1
# [15] = tested on: RXRa homodimer (NR concentration 180 nM)
# Procedure, shortened: as §1
# [16] = tested on: THRa:RXRa (NR concentration 90 nM, RXRa partner concentration 90 nM)
# Procedure, shortened: as §1
# [17] = tested on: THRa homodimer (NR concentration 90 nM)
# Procedure, shortened: as §1
# [18] = tested on: VDR:RXRa (NR concentration 270 nM, RXRa partner concentration 90 nM)
# Procedure, shortened: as §1
# [19] = tested on: VDR homodimer (NR concentration 270 nM)
# Procedure, shortened: as §1
Sequence,PBM binding z-score [1],PBM binding z-score [2],PBM binding z-score [3],PBM binding z-score [4],PBM binding z-score [5],PBM binding z-score [6],PBM binding z-score [7],PBM binding z-score [8],PBM binding z-score [9],PBM binding z-score [10],PBM binding z-score [11],PBM binding z-score [12],PBM binding z-score [13],PBM binding z-score [14],PBM binding z-score [15],PBM binding z-score [16],PBM binding z-score [17],PBM binding z-score [18],PBM binding z-score [19]
TTACCAAGGTGAAGGTTGTTGATCCCTCTGTAGA,1.42,2.94,0.413,-0.108,0.542,0.665,-0.348,0.887,-0.403,1.58,1.02,0.564,0.48,-0.157,0.836,2.06,0.718,0.381,-0.156
CCTTACGGGTCACGAGGTTCTAGCACGACGAGCG,4.32,5.09,0.979,-0.156,2.86,4.06,-0.111,5.48,0.989,4.41,3.27,5.61,5.78,1.49,6.58,3.25,0.28,6.18,1.86
ATCTCTAGGTAAAAGTCCAGTGAATCCCGAGGAT,2.07,1.54,0.922,0.924,0.148,-0.1,0.357,-0.148,0.615,0.582,-0.174,0.275,0.393,-0.403,-0.00664,0.296,0.175,0.00204,0.187
ATTTCTAGGTAAGACTCAGTTCAGTGAAGAACGC,4.54,2.6,1.64,1.76,1.66,1.39,1.8,0.607,2.29,0.674,0.518,0.801,0.283,0.956,0.351,0.941,0.851,1.6,2
ATCTCTAGGTAAAGATAATTCAGTGAATGCAAAT,2.32,1.93,1.06,1.29,0.141,0.14,0.504,0.441,1.38,-0.0226,-0.268,0.658,0.648,0.0492,0.365,0.654,0.0536,0.0441,-0.00622
AGACCGAGGGCACGCTGAGTTGATAGCAGAGTAG,1.14,1.33,-0.432,-1.3,0.2,1.52,-0.245,0.998,-0.487,2.61,1.33,2.22,2.06,1.49,1.31,1.77,-0.237,2.21,1.75
CCTGCTAGGTCATGGTTAGCTAATCTACAGTATG,4.51,3.71,1.31,0.491,3.42,1.38,-0.137,2.44,-0.015,3.65,2.79,4.02,4.34,1.43,2.52,2.99,1.03,1.39,-0.043
ATCTCTAGGTAACCATGTTCAGTGAATGCCGAAC,3.64,2.88,0.786,1.37,0.698,0.218,0.202,0.406,0.844,0.355,0.332,0.315,0.421,0.392,0.272,0.812,0.66,0.463,0.0942
CCTGCTGGGCCAAAGGTCATTGATTCCAATGCTC,1.56,4.42,-0.0348,0.037,3.9,5.43,1.15,6.18,0.602,4.63,4.53,5.82,4.91,1.48,6.37,3.2,0.638,4.43,2.24
ACTTACGGGTCATCGAGGTTATAGCACGCGTATA,2.89,4.16,1.78,1.14,2.09,5.14,4.1,4.92,1.11,4.11,3.64,5.43,4.96,2.98,6.18,4.03,1.28,7.51,4.26
TCTGCTAGGTCAGTTGGTCAGCTGACGAGCTGCC,2.95,3.18,1.59,1.47,0.336,0.0252,-1.5,0.0768,-1.43,3.42,2.33,2.98,4.14,0.382,0.854,1.31,-0.308,-0.0967,-1.1
TCTCGGAGGACACGAAAGGACAGAGCTCGACATC,1.47,0.125,-0.295,-0.96,-0.288,-0.168,-0.334,0.0232,-0.282,2.03,1.82,1.33,2.48,0.518,0.152,2.23,0.669,-0.146,-0.424
TAGCCTAGGACATTCAGGGGCCAGTATAGAAAGC,-0.851,-0.425,-0.632,-1.43,-1.03,-0.401,-0.611,-0.598,-0.859,0.541,0.77,0.352,0.546,-0.698,-0.1,0.588,-0.132,-0.174,-0.236
CCGACTGGGGCATACGGTTACCATAAGCCAGCCC,2.5,2.15,-0.604,-1.2,0.276,-0.401,-0.646,-0.126,-0.0238,0.496,0.117,0.0936,0.374,-0.766,0.369,-0.473,-0.389,-0.577,-0.653
ATATGTAGGTTAGCTGGGGTCATACAGACTAGGC,6.97,6.06,1.52,1.48,2.67,6.28,3.07,5.89,1.68,3.13,3.9,4.36,3.32,1.64,6.14,5.18,3.83,6.08,4.09
ATCGGAAGGTCGAAGGTGAGTATACCCACCCGAA,-0.338,1.53,0.343,-0.28,1.26,1.65,0.401,2.34,-0.118,2.55,1.44,2.82,2.27,0.152,3.19,1.4,-0.0912,1.5,0.449
GATACAGGGTCAGCTAGAGGCCAGAGTCTGGAAA,1.42,2.41,-0.329,-0.829,2.68,3.16,-0.43,4.74,0.22,4.16,3.39,6.56,5.07,1.7,4.07,2.9,0.144,3.26,0.522
ATATGTAGGTTATCGGGTCATTTAGTTTGCGCAT,7.62,7.25,1.55,1.71,3.3,3.33,4.87,3.6,1.47,2.56,3.08,3.19,2.33,1.69,3.5,3.3,2.86,4.24,2.85
ACTGTTAGTTGACTTAGGGCAACCGATACGACGC,0.0464,0.607,0.909,0.844,0.977,0.277,0.341,0.582,0.354,1.04,1.09,1.22,1.25,0.609,0.472,1.51,0.731,0.59,0.453
ACTATTAGTAGAGACGAGGGCAACCGATAGGTTG,-0.0666,0.751,1.1,0.293,0.251,0.541,0.137,0.421,0.262,0.97,0.968,0.616,0.804,0.392,0.661,0.934,0.11,0.332,0.675
GGATCGAGGGCAAAGTTGATAGCATCTGTCGACG,3.8,4.54,0.527,1.19,1.75,1.34,0.172,1.65,-0.00886,2.61,1.47,2.12,1.7,2.4,2.08,1.39,-0.165,1.44,1.94
ATCGAAAGGACGTGAGGTGAGTATACAGAAAGGC,-0.822,0.152,1.3,0.397,0.165,-0.361,-0.0869,0.0924,0.0832,1.09,0.895,0.703,1.12,-0.854,0.282,1.89,0.987,-0.301,0.126
ACTATTAGTTGAGATGAGGGCAACCGATAGGTTG,0.105,0.33,1.25,0.632,0.972,1.35,0.727,0.676,1.33,1.22,1.05,0.932,0.979,0.642,0.671,2.84,0.833,0.654,1.18
TCTTGTAGATCAATAGAGGTTAAGAAAGTGCGCT,1.96,1.06,0.946,0.475,0.36,2.86,0.0612,1.67,-0.172,0.91,1.1,0.791,0.296,0.705,1.28,2.07,-0.31,1.8,0.3
ATCTCTAAGTAAAAGTTCAGTGAATCCCGAGGAT,-0.124,0.598,0.919,0.992,1.15,1.72,1.61,1.19,1.33,2.33,2.23,1.54,1.99,1.09,0.961,0.533,-0.127,1.05,1.62
ATCTCTAGGTAAGACTCAGTTCAGTGAGGAACGC,1.94,1.26,0.558,0.604,0.314,0.836,1.56,0.193,0.359,0.376,0.438,0.383,0.447,0.293,0.124,0.714,0.481,0.748,1.3
ACTATTAGTTGAGACGAGGGAAACCGATAGGTTG,0.0625,-0.339,0.706,0.394,0.465,-0.464,-0.0777,0.0368,0.655,-0.193,-0.559,0.157,0.307,0.505,0.0988,0.35,-0.716,-0.364,0.415
ATCTCTAGATAAGACTCAGTTCAGTGAAGAACGC,-0.453,-0.237,-0.428,1.1,-0.287,0.428,0.883,-0.0778,0.631,-0.306,0.0113,-0.0447,0.323,0.327,-0.154,0.116,-0.107,0.209,1.02
CCTACTGGGCCATTCAGAGGTCGTTGATCATATG,4.62,3.78,-0.302,0.289,0.217,1.55,0.112,1.27,-0.226,1.11,1.58,1.55,0.872,0.268,1.05,1.28,0.339,1.49,2.12
TCATATAGGTAACCAGGTGAAAGTCCGTAAGTTA,5.2,5.99,0.0685,0.802,1.14,0.852,0.506,1.06,0.583,1,0.957,0.558,0.452,1.38,1.25,1.73,1.05,1.06,0.27
